Results reported in PubChem BioAssay AID651626 (National Center for Advancing Translational Sciences (NCATS), 2012).
Values without a mark were called inactive.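 How the source made its calls: active means inhibition of at least 60% at 114 µM in the USP2 gel assay; inconclusive means inhibition from 30% up to under 60% at 114 µM; inactive means inhibition under 30% at 114 µM.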

biological target: Ubiquitin carboxyl-terminal hydrolase 2 (Homo sapiens) (UniProt O75604); experiment: Inhibitors of USP1/UAF1: SAR in USP2 diubiquitin SDS-PAGE gel assay; conditions: USP2 K63 diubiquitin cleavage, SDS-PAGE gel densitometry; series mostly up to 114 µM; inhibition: at the top concentration
Sequence (O75604 whole entry, looked up): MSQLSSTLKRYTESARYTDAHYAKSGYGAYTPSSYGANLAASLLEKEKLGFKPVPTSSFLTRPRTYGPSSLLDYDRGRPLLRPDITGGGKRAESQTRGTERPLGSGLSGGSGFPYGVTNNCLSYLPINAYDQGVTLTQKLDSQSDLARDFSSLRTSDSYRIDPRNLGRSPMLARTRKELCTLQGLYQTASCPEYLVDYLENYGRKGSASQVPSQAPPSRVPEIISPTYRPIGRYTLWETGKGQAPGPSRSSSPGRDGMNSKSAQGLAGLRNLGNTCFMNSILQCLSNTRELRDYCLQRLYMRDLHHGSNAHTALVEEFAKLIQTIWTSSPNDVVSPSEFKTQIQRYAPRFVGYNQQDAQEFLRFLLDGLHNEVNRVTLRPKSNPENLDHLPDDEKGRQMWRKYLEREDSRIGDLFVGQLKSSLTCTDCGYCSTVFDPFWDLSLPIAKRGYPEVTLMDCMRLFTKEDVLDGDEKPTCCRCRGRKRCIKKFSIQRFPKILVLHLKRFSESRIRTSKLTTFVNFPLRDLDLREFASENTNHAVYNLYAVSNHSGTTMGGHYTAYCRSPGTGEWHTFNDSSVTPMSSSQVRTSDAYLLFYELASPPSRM
Text: Deubiquitinating enzymes (DUBs) are a class of enzymes that can cleave isopeptide bond formed between the C-terminal carboxylate of ubiquitin and a lysine side-chain amino group on the target protein. Among them, ubiquitin specific proteases (USPs) constitute the largest DUB family. Human USPs are emerging as promising targets for pharmacological intervention because of their connection to a number of human diseases, including prostate, colon and breast cancer (1, 2), pediatric acute lymphoblastic leukemia (3), and familial cylindromatosis (4). The advantage of inhibiting USPs lies in the potential specificity of therapeutic intervention that can lead to better efficacy and reduce nonspecific side effects. In a collaboration between the University of Delaware and the NIH Chemical Genomics Center, a high-throughput screen assay was developed to screen for USP1/UAF1 inhibitors (5). […]
The inhibition assay contains 20 nM USP2, 2 microM K63 linked diubiquitin, and inhibitors at varied concentrations (0.08 microM - 114 microM). […] The intensity of the individual diubiquitin and monoubiquitin band was quantified using Quantity One 4.3.1 (Biorad, Hercules, CA). The percentage of the conversion was determined and used to calculate the reaction rate. […]

| SMILES | inhibition [%] |
| --- | --- |
| Cc1cnc(-c2ccccc2C(C)C)nc1NCc1ccc(-n2ccnn2)cc1 | 8 |
